From PubChem BioAssay (NCATS)
For part of these data: Entries with a potency or affinity are not part of this list. The source made the active and inactive calls. For most assays here, calls come from the whole dose curve. Where a SMILES comes first, the peptide text is derived from it. Bridges are numbered along the chain shown (N, C = ends). [ ]: non-standard residue; d: D form. The star is where a group is joined. Dab(CH2SO3H) = N[C@@H](CCNCS(=O)(=O)O)C(=O)O; X1 = CC[C@@H](C)CCCCC(=O)*; Dab = NCC[C@H](N)C(=O)O

Columns and labels:
[1] = Ebola virus entry assay, blue channel fluorescence
[2] = Ebola virus entry assay, green fluorescence channel
[3] = Ebola virus entry assay, ratio channel readout
[4] = Ebola virus entry assay, blue channel fluorescence; remark: listed apart in the source

Row | Compound | outcome [1] | outcome [2] | outcome [3] | AC50 [3] | AC50 [1] | outcome [4]
1 | O=C(O)c1cc(N=Nc2ccc(O)c(C(=O)O)c2)ccc1O | inactive | inactive | inactive |  |  | 
2 | N#Cc1ccc2c(c1)N(CCCN1CCC(O)CC1)c1ccccc1S2 | inactive | inactive |  | 22.4 µM (active) |  | 
3 | COc1cc(Br)c(C[N+]2(CCOCCC3CCC4CC3C4(C)C)CCOCC2)cc1OC (centres undefined) | inactive | inactive | inactive |  |  | 
4 | O=C(OC1C[C@@H]2CC3C[C@H](C1)N2CC3=O)c1c[nH]c2ccccc12 (some centres undefined) | inactive | inactive | inactive |  |  | 
5 | C[N+](C)(C)CC(O)CC(=O)[O-] (centres undefined) | inactive | inactive | inactive |  |  | 
6 | CC(=O)NC[C@H]1CN(c2ccc(N3CCOCC3)c(F)c2)C(=O)O1 | inactive | inactive | inactive |  |  | 
7 | Nc1nc(NC2CC2)c2ncn([C@@H]3C=C[C@@H](CO)C3)c2n1 | inactive | inactive | inactive |  |  | 
8 | CN[C@@H]1CCc2[nH]c3ccc(C(N)=O)cc3c2C1 | inactive | inactive | inactive |  |  | 
9 | Nc1nc(=O)n([C@@H]2CS[C@H](CO)O2)cc1F | inactive | inactive | inactive |  |  | 
10 | CN=C1CN(O)C(c2ccccc2)=c2cc(Cl)ccc2=N1 | inactive | inactive | inactive |  |  | 
11 | CCN1C(=O)NC(c2ccccc2)C1=O (centres undefined) | inactive | inactive | inactive |  |  | 
12 | C[C@]12C=CC(=O)N[C@@H]1CC[C@@H]1[C@@H]2CC[C@]2(C)[C@@H](C(=O)Nc3cc(C(F)(F)F)ccc3C(F)(F)F)CC[C@@H]12 | inactive | inactive | inactive |  |  | 
13 | CCOC(=O)C1=C(COCCN)NC(C)=C(C(=O)OC)C1c1ccccc1Cl (centres undefined) | inactive | inactive | inactive |  |  | 
14 | CC[C@H]1OC(=O)[C@H](C)[C@@H](O[C@H]2C[C@@](C)(OC)[C@@H](O)[C@H](C)O2)C(C)[C@@H](O[C@@H]2O[C@H](C)C[C@H](N(C)C)[C@@H]2O)[C@](C)(OC)C[C@@H](C)C(=O)[C@H](C)[C@@H](O)[C@]1(C)O (some centres undefined) |  | inactive |  | 7.95 µM (active) | 7.94 µM (active) | 
15 | Cc1c(N)nc([C@H](CC(N)=O)NC[C@H](N)C(N)=O)nc1C(=O)N[C@H](C(=O)N[C@H](C)[C@@H](O)[C@H](C)C(=O)N[C@H](C(=O)NCCc1nc(-c2nc(C(=O)NCCCCN=C(N)N)cs2)cs1)[C@@H](C)O)[C@@H](O[C@@H]1O[C@@H](CO)[C@@H](O)[C@H](O)[C@@H]1O[C@H]1O[C@H](CO)[C@@H](O)[C@H](OC(N)=O)[C@@H]1O)c1cnc[nH]1 | inactive | inactive | inactive |  |  | 
16 | COc1cc([C@@H]2c3cc4c(cc3C(O[C@@H]3O[C@@H]5CO[C@@H](C)O[C@H]5[C@H](O)[C@H]3O)C3COC(=O)[C@@H]32)OCO4)cc(OC)c1OP(=O)(O)O (some centres undefined) |  | inactive |  | 7.08 µM (active) | 7.08 µM (active) | 
17 | CCC(=O)NCCC1CCc2ccc3c(c21)CCO3 (centres undefined) | inactive | inactive | inactive |  |  | 
18 | CO/N=C(\C(=O)N[C@@H]1C(=O)N2C(C(=O)O)=C(C[N+]3(C)CCCC3)CS[C@H]12)c1csc(N)n1 | inactive | inactive | inactive |  |  | 
19 | CC(C)C[C@H]1C(=O)N2CCC[C@H]2[C@]2(O)O[C@](NC(=O)[C@@H]3C=C4c5cccc6[nH]c(Br)c(c56)C[C@H]4N(C)C3)(C(C)C)C(=O)N12 | inactive | inactive | inactive |  |  | 
20 | CN1CCN2c3ncccc3Cc3ccccc3C2C1 (centres undefined) | inactive | inactive | inactive |  |  | 
21 | CO[C@H]1C=CO[C@@]2(C)Oc3c(C)c(O)c4c(O)c(c5c(c4c3C2=O)=NC2(CCN(CC(C)C)CC2)N=5)NC(=O)/C(C)=C\C=C/[C@H](C)[C@H](O)[C@@H](C)[C@@H](O)[C@@H](C)[C@H](OC(C)=O)[C@@H]1C | inactive | inactive | inactive |  |  | 
22 | CNNCc1ccc(C(=O)NC(C)C)cc1 | inactive | inactive | inactive |  |  | 
23 | COc1cc(NS(C)(=O)=O)ccc1Nc1c2ccccc2nc2ccccc12 | inactive | inactive | inactive |  |  | 
24 | CC(=O)O[C@H]1C(=O)[C@@]2(C)[C@H]([C@H](OC(=O)c3ccccc3)[C@]3(O)C[C@H](OC(=O)[C@H](O)[C@@H](NC(=O)c4ccccc4)c4ccccc4)C(C)=C1C3(C)C)[C@]1(OC(C)=O)CO[C@@H]1C[C@@H]2O | inactive | inactive | inactive |  |  | 
25 | CN[C@@H](C)Cc1ccccc1 | inactive | inactive | inactive |  |  | 
26 | CO/N=C(\C(=O)N[C@@H]1C(=O)N2C(C(=O)O)=C(COC(C)=O)CS[C@H]12)c1csc(N)n1 (stereo in doubt) | inactive | inactive | inactive |  |  | 
27 | CCCCCCCCCCCCCCCC(=O)OCCC1CCN(CCCN2c3ccccc3Sc3ccc(S(=O)(=O)N(C)C)cc32)CC1 | inactive | inactive | inactive |  |  | 
28 | CCNC(=O)[C@@H]1CCCN1C(=O)[C@H](CCCN=C(N)N)NC(=O)[C@H](CC(C)C)NC(=O)[C@@H](CC(C)C)NC(=O)[C@H](Cc1ccc(O)cc1)NC(=O)[C@H](CO)NC(=O)[C@H](Cc1c[nH]c2ccccc12)NC(=O)[C@H](Cc1cnc[nH]1)NC(=O)[C@@H]1CCC(=O)N1 | inactive | inactive | inactive |  |  | 

Row | Compound | outcome [1] | outcome [2] | outcome [3] | AC50 [3] | AC50 [1] | outcome [4]
29 | CO/N=C(/C(=O)N[C@@H]1C(=O)N2C(C(=O)O)=C(COC(N)=O)CS[C@H]12)c1ccco1 | inactive | inactive | inactive |  |  | 
30 | CC(=O)NCCCS(=O)(=O)O | inactive | inactive | inactive |  |  | 
31 | C[N+]1(C)[C@@H]2CC(OC(=O)C(O)(c3cccs3)c3cccs3)C[C@H]1[C@@H]1O[C@@H]12 (some centres undefined) | inactive | inactive | inactive |  |  | 
32 | CN1C(=O)CC(=O)N(c2ccccc2)c2cc(Cl)ccc21 | inactive | inactive | inactive |  |  | 
33 | CN1C[C@H](C(=O)N[C@]2(C)O[C@@]3(O)[C@@H]4CCCN4C(=O)[C@H](Cc4ccccc4)N3C2=O)C=C2c3cccc4[nH]cc(c34)C[C@H]21 | inactive | inactive | inactive |  |  | 
34 | C#CCC(Cc1cnc2nc(N)nc(N)c2n1)c1ccc(C(=O)N[C@@H](CCC(=O)O)C(=O)O)cc1 (some centres undefined) | inactive | inactive | inactive |  |  | 
35 | CC(C)c1nc(N(C)S(C)(=O)=O)nc(-c2ccc(F)cc2)c1/C=C/C(O)CC(O)CC(=O)O (centres undefined) | inactive | inactive | inactive |  |  | 
36 | O=C1Nc2ccc(Cl)cc2C(c2ccccc2)=NC1O (centres undefined) | inactive | inactive | inactive |  |  | 
37 | CNC(C)[C@@H]1CC[C@@H](N)[C@@H](O[C@H]2[C@H](O)[C@@H](O[C@H]3OC[C@](C)(O)[C@H](NC)[C@H]3O)[C@H](N)C[C@@H]2N)O1 (some centres undefined) | inactive | inactive | inactive |  |  | 
38 | NCCCCCC(=O)O | inactive | inactive | inactive |  |  | inactive
39 | C=CCC1([C@H](C)CCC)C(=O)NC(=O)NC1=O | inactive | inactive | inactive |  |  | inactive
40 | CO[C@@]1(NC(=O)C2SC(=C(C(N)=O)C(=O)O)S2)C(=O)N2C(C(=O)O)=C(CSc3nnnn3C)CS[C@@H]21 (some centres undefined) | inactive | inactive | inactive |  |  | 
41 | CC[C@H]1OC(=O)[C@H](C)C(=O)[C@H](C)[C@@H](O[C@@H]2O[C@H](C)C[C@H](N(C)C)[C@H]2O)[C@](C)(OC)C[C@@H](C)C(=O)[C@H](C)[C@H]2N(CCCCn3cnc(-c4cccnc4)c3)C(=O)O[C@]12C | inactive | inactive | inactive |  |  | 
42 | CN1C(C(=O)Nc2ccccn2)=C(O)c2ccccc2S1(=O)=O | inactive | inactive | inactive |  |  | inactive
43 | CC[C@H](C)C(=O)O[C@H]1C[C@H](O)C=C2C=C[C@H](C)[C@H](CC[C@@H](O)C[C@@H](O)CC(=O)O)[C@H]21 | inactive | inactive | inactive |  |  | 
44 | NCC[C@H](O)C(=O)N[C@@H]1C[C@H](N)[C@@H](O[C@H]2O[C@H](CN)[C@@H](O)[C@H](O)[C@@H]2O)[C@H](O)[C@@H]1O[C@H]1O[C@H](CO)[C@@H](O)[C@H](N)[C@@H]1O | inactive | inactive | inactive |  |  | inactive
45 | Cc1nnc2n1-c1ccc(Cl)cc1C(c1ccccc1Cl)=NC2 | inactive | inactive | inactive |  |  | 
46 | OCCOCCN1CCN(C2=Nc3ccccc3Sc3ccccc32)CC1 | inactive | inactive | inactive |  |  | inactive
47 | CCS(=O)(=O)CCn1c([N+](=O)[O-])cnc1C | inactive | inactive | inactive |  |  | inactive
48 | NS(=O)(=O)c1cc(C2(O)NC(=O)c3ccccc32)ccc1Cl (centres undefined) | inactive | inactive | inactive |  |  | inactive
49 | NC(N)=Nc1nc(CSCC/C(N)=N/S(N)(=O)=O)cs1 | inactive | inactive | inactive |  |  | 
50 | CN1C(=O)OC(C)(C)C1=O | inactive | inactive | inactive |  |  | 
51 | CN1CCN(CCC=C2c3ccccc3Sc3ccc(S(=O)(=O)N(C)C)cc32)CC1 |  | inactive |  | 4.47 µM (active) | 4.47 µM (active) | 
52 | CCn1cc(C(=O)O)c(=O)c2cc(F)c(N3CCNC(C)C3)c(F)c21 (centres undefined) | inactive | inactive | inactive |  |  | inactive
53 | COc1c(N2C[C@@H]3CCCN[C@@H]3C2)c(F)cc2c(=O)c(C(=O)O)cn(C3CC3)c12 | inactive | inactive | inactive |  |  | inactive
54 | CC[C@@H](C)CCCCC(=O)N[C@@H](CCNCS(=O)(=O)O)C(=O)N[C@H](C(=O)N[C@@H](CCNCS(=O)(=O)O)C(=O)N[C@H]1CCNC(=O)[C@H]([C@@H](C)O)NC(=O)[C@H](CCNCS(=O)(=O)O)NC(=O)[C@H](CCNCS(=O)(=O)O)NC(=O)[C@H](CC(C)C)NC(=O)[C@@H](CC(C)C)NC(=O)[C@H](CCNCS(=O)(=O)O)NC1=O)[C@@H](C)O (X1-[Dab(CH2SO3H)]T[Dab(CH2SO3H)][Dab][Dab(CH2SO3H)][dL]L[Dab(CH2SO3H)][Dab(CH2SO3H)]T; lactam 4-C) | inactive | inactive | inactive |  |  | 
55 | CO[C@H]1C[C@@H]2CC[C@@H](C)[C@@](O)(O2)C(=O)C(=O)N2CCCC[C@@H]2C(=O)O[C@H]([C@H](C)C[C@@H]2CC[C@H](OCCO)[C@H](OC)C2)CC(=O)[C@H](C)C=C(C)[C@@H](O)[C@@H](OC)C(=O)[C@H](C)C[C@H](C)C=CC=CC=C1C | inactive | inactive | inactive |  |  | 
